In the supplement of paper PMC10849652:
The full data set covers some 7,900 targets. This sample favours those with a hit. About 0.6% of all pairs of compound and target were hits.

Legend:
Assay in all cases: log2 fold change, soluble protein after heating vs DMSO (PISA); higher = thermal stabilisation; K562 cells, 10 uM, 30 min; active = over 0.2 and 3.5 SD of the protein, either way, in both replicates (recomputed)
[1] = compound: C#Cc1cccc(Nc2ncnc3cc(OCCOC)c(OCCOC)cc23)c1 [erlotinib]
Outline: (§1)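 Values are thermal stability changes relative to control samples and are taken from duplicates. They are stated as log2 fold changes. Before quantification by TMTpro 16plex LC-MS/MS with equalised channel sums, K562 cells at 2×10^6 cells/mL were treated with 10 μM compound for 30 min, heated in aliquots for 3 min across 48°C-58°C, pooled, extracted in PBS with 0.5% NP-40 at 4°C, and centrifuged at 21,000xg for 90 min to give the soluble supernatant.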

[2] = compound: C/C(=N\NC(=O)C1=CC(=CC=C1)S(=O)(=O)N2CCOCC2)/C3=C(C=CC(=C3)Cl)O
Outline: as §1

[3] = compound: C1=CC(=C(C=C1Cl)C2=NC3=NC=CN=C3C(=N2)NC4=CC=NC=C4)F
Outline: as §1

[4] = compound: C1=CC(=CC=C1C2=NC3=C(N2)C=C(C=C3)C(=O)N)OC4=CC=C(C=C4)Cl
Outline: as §1

[5] = compound: C1=CC2=C(C=CC(=C2)/C=C\3/C(=O)NC(=NCC4=CC=CS4)S3)N=C1
Outline: as §1

[6] = compound: C1=CC2=NC=CN=C2C=C1/C=C/3\C(=O)NC(=O)S3
Outline: as §1

[7] = compound: C1=CC=C(C=C1)C2=NC(=C(N2)C3=CC=NC=C3)C4=CC(=C(C=C4)Cl)O
Outline: as §1

[8] = compound: C1=CC=C2C(=C1)C3=NNC4=CC=CC(=C43)C2=O
Outline: as §1

[9] = compound: C1CCN(C1)C(=O)NC2=CC=CC(=C2)NC3=NC=C(C(=N3)NCCC4=CN=CN4)Br
Outline: as §1

[10] = compound: C1CN(CCC1(CC2=CC=C(C=C2)Cl)N)C3=NC=NC4=C3C=CN4
Outline: as §1

Measured: log2 fold change

RMC1 (UniProt Q96DM3)
inactive: [1] 0.028 | [2] 0.124 | [3] 0.048 | [4] 0.04 | [5] 0.027 | [6] -0.038 | [7] 0.011 | [8] -0.055 | [9] 0.048 | [10] -0.038

SETD3 (UniProt Q86TU7)
inactive: [1] 0.01 | [2] -0.007 | [3] 0.04 | [4] 0.009 | [5] 0.06 | [6] 0.002 | [7] 0.031 | [8] 0.004 | [9] -0.015 | [10] 0.044

SIDT2 isoform 2 (UniProt Q8NBJ9)
Chain of UniProt Q8NBJ9 (Q8NBJ9 whole entry, looked up): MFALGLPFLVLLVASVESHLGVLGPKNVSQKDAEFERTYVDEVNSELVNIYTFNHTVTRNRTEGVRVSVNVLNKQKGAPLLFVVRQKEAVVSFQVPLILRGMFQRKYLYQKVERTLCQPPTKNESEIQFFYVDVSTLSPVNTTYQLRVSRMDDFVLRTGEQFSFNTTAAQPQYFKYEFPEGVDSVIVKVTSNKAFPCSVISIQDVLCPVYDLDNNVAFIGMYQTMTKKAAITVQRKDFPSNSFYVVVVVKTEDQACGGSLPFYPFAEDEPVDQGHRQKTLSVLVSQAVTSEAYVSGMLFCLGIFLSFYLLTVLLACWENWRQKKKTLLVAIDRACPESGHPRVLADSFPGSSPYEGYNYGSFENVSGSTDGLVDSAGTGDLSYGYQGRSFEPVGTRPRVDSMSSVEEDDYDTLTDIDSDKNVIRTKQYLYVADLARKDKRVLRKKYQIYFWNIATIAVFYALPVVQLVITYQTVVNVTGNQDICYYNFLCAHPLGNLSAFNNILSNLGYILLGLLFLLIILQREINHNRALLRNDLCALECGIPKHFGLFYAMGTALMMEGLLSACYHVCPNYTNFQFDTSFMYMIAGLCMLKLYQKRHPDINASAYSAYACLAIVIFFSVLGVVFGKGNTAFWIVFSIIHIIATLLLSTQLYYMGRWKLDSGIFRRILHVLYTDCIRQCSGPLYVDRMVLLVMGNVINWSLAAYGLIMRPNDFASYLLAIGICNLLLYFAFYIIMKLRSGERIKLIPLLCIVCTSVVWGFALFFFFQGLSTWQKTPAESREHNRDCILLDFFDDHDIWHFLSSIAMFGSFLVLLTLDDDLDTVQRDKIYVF
inactive: [1] 0.007 | [2] 0.026 | [3] -0.027 | [4] 0.004 | [5] 0.042 | [6] 0.087 | [7] -0.053 | [8] 0.038 | [9] 0.002 | [10] 0.053

SERPINA7 (UniProt P05543)
Chain of UniProt P05543 (P05543 whole entry, looked up): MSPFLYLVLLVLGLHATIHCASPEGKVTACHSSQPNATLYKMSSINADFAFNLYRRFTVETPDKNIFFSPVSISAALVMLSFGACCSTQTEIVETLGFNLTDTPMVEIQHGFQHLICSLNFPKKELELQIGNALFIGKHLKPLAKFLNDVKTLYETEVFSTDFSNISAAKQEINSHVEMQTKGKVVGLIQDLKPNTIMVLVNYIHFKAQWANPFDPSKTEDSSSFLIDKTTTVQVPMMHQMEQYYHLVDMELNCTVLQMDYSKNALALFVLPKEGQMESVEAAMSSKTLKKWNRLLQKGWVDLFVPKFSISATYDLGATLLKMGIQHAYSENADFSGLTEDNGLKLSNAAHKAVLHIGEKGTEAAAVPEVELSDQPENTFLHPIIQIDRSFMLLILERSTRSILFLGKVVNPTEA
inactive: [1] -0.118 | [2] -0.1 | [3] -0.024 | [4] 0.091 | [5] 0.15 | [6] -0.111 | [7] -0.004 | [8] -0.072 | [9] 0.164 | [10] 0.272

RPS9 (UniProt P46781)
inactive: [1] -0.099 | [2] -0.05 | [3] -0.384 | [4] 0.024 | [5] -0.069 | [6] -0.011 | [7] 0.047 | [8] 0.002 | [9] 0.102 | [10] -0.172

RABGAP1L isoform 3 (UniProt Q5R372)
inactive: [1] 0.087 | [2] 0.052 | [3] 0.161 | [4] -0.021 | [5] 0.029 | [6] 0.033 | [7] -0.001 | [8] 0.035 | [9] 0.004 | [10] 0.007

ROCK1 (UniProt Q13464)
inactive: [1] 0.049 | [2] -0.025 | [3] 0.042 | [4] -0.007 | [5] 0.199 | [6] 0.027 | [7] -0.007 | [8] -0.018 | [9] 0.032 | [10] 0.205

SIRT2 (UniProt Q8IXJ6)
inactive: [1] 0.03 | [2] 0.055 | [3] 0.001 | [4] 0.054 | [5] -0.113 | [6] 0.017 | [7] 0.051 | [8] 0.029 | [9] 0.025 | [10] 0.016

SASH1 (UniProt O94885)
inactive: [1] -0.013 | [2] 0.12 | [3] 0.145 | [4] -0.01 | [5] -0.104 | [6] -0.009 | [7] 0.005 | [8] 0.107 | [9] -0.041 | [10] -0.079

ROMO1 (UniProt P60602)
Chain of UniProt P60602 (P60602 whole entry, looked up): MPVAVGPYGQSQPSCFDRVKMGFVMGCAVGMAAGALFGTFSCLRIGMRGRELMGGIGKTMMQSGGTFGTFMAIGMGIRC
inactive: [1] 0.016 | [2] -0.092 | [3] 0.045 | [4] -0.01 | [5] -0.009 | [6] 0.018 | [7] 0.008 | [8] 0.003 | [9] 0.039 | [10] 0.001

RRP36 (UniProt Q96EU6)
Chain of UniProt Q96EU6 (Q96EU6 whole entry, looked up): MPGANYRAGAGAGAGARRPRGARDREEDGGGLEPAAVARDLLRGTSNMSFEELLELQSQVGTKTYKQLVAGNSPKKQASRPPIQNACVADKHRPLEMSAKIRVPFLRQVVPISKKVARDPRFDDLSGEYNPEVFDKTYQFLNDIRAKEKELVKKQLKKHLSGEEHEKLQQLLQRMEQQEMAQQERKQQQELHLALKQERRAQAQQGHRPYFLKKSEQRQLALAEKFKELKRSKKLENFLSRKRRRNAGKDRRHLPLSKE
inactive: [1] -0.192 | [2] -0.147 | [3] -0.586 | [4] -0.005 | [5] -0.133 | [6] -0.06 | [7] 0.019 | [8] 0.012 | [9] 0.045 | [10] -0.146

RABGGTA (UniProt Q92696)
Chain of UniProt Q92696 (Q92696 whole entry, looked up): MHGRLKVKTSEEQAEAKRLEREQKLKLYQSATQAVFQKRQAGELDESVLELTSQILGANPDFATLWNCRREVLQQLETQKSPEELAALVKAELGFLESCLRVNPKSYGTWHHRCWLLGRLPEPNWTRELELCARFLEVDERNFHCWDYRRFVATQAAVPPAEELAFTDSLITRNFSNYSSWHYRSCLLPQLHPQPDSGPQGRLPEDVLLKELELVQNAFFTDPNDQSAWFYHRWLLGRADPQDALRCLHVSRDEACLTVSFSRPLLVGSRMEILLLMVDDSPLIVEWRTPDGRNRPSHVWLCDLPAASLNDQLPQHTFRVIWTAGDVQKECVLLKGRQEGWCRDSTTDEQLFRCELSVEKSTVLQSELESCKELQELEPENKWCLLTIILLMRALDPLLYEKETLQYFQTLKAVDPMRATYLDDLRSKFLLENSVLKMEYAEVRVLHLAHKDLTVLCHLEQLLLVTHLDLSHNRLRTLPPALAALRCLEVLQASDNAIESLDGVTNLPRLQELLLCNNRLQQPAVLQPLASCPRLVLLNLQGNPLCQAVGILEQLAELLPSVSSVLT
inactive: [1] 0.068 | [2] 0.018 | [3] 0.065 | [4] 0.001 | [5] 0.063 | [6] 0.025 | [7] 0.036 | [8] 0.043 | [9] 0.005 | [10] 0.122

RPS19 (UniProt P39019)
inactive: [1] -0.141 | [2] -0.102 | [3] -0.274 | [4] 0.057 | [5] -0.082 | [6] -0.044 | [7] -0.026 | [8] -0.015 | [9] 0.094 | [10] -0.145

RETREG3 (UniProt Q86VR2)
Chain of UniProt Q86VR2 (Q86VR2 whole entry, looked up): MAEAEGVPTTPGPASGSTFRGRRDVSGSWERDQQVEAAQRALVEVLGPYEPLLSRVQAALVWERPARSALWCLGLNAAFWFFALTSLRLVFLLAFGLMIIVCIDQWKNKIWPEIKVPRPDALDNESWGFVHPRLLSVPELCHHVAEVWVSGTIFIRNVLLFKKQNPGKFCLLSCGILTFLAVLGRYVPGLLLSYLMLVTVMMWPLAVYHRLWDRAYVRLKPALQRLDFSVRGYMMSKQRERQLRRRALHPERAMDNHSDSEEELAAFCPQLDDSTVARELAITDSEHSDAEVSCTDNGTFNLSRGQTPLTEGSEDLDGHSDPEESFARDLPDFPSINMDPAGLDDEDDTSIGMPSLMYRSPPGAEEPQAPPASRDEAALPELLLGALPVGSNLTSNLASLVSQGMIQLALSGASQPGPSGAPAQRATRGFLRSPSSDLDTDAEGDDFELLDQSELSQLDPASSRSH
inactive: [1] 0.004 | [2] 0.072 | [3] 0.037 | [4] 0.031 | [5] -0.053 | [6] 0.07 | [7] 0.062 | [8] -0.087 | [9] -0.029 | [10] 0.032

ROCK2 (UniProt O75116)
inactive: [1] 0.05 | [2] 0.02 | [3] 0.031 | [4] 0.003 | [5] 0.158 | [6] 0.126 | [7] -0.009 | [8] -0.071 | [9] 0.036 | [10] 0.099

RCC1 isoform 2 (UniProt P18754)
inactive: [1] 0.158 | [2] 0.195 | [3] 0.11 | [4] 0.03 | [5] 0.105 | [6] -0.004 | [7] -0.003 | [8] 0.018 | [9] -0.09 | [10] 0.011

RSRC1 (UniProt Q96IZ7)
Chain of UniProt Q96IZ7 (Q96IZ7 whole entry, looked up): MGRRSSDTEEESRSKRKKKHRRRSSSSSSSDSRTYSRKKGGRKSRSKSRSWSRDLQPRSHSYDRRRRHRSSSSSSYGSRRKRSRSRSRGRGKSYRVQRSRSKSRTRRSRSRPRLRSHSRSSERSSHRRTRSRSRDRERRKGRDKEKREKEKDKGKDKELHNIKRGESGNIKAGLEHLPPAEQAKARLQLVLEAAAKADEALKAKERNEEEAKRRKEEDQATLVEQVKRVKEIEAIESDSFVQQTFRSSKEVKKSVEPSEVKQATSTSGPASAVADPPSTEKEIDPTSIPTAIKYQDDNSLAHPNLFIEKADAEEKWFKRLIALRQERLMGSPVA
inactive: [1] 0 | [2] 0.135 | [3] -0.148 | [4] 0.071 | [5] -0.033 | [6] -0.057 | [7] -0.026 | [8] -0.073 | [9] 0.016 | [10] -0.1

SFXN5 (UniProt Q8TD22)
inactive: [1] -0.077 | [2] 0.09 | [3] -0.02 | [4] 0.082 | [5] -0.003 | [6] 0.023 | [7] 0.081 | [8] -0.001 | [9] -0.066 | [10] -0.045

RPS5 (UniProt P46782)
inactive: [1] -0.149 | [2] -0.087 | [3] -0.193 | [4] 0.038 | [5] -0.047 | [6] -0.045 | [7] -0.003 | [8] 0.008 | [9] 0.022 | [10] -0.125

SDCBP (UniProt O00560)
Chain of UniProt O00560 (O00560 whole entry, looked up): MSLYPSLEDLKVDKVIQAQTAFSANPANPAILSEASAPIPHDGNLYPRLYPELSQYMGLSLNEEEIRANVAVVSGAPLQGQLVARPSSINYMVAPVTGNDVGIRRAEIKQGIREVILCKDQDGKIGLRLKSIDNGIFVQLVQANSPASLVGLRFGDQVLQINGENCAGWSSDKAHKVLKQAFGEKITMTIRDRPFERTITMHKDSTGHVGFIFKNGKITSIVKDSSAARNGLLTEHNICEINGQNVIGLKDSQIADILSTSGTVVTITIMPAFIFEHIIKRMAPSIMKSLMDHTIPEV
inactive: [1] -0.048 | [2] -0.1 | [3] -0.058 | [4] 0.047 | [5] -0.036 | [6] -0.008 | [7] 0.034 | [8] 0.002 | [9] -0.021 | [10] -0.045

SLC1A3 (UniProt P43003)
Chain of UniProt P43003 (P43003 whole entry, looked up): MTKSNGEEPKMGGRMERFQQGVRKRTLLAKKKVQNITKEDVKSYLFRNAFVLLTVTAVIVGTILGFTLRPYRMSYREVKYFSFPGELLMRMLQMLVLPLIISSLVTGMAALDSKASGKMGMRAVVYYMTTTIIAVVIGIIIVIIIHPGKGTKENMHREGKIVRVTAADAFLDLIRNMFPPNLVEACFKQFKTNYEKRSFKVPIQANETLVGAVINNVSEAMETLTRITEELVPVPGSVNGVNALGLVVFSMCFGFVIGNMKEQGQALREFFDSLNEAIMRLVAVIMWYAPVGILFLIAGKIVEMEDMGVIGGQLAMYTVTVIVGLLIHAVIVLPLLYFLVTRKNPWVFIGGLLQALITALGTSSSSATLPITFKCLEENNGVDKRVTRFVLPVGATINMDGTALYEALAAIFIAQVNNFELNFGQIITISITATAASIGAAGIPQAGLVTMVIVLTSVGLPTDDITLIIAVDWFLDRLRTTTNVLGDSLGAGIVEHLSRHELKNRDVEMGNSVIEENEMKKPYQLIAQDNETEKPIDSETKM
inactive: [1] 0.025 | [2] 0.017 | [3] 0.194 | [4] 0.053 | [5] -0.169 | [6] 0.001 | [7] 0.007 | [8] 0.012 | [9] 0.05 | [10] 0.163

SAAL1 (UniProt Q96ER3)
inactive: [1] -0.044 | [2] 0.028 | [3] 0.046 | [4] 0.022 | [5] -0.033 | [6] 0.125 | [7] -0.041 | [8] -0.007 | [9] 0.042 | [10] -0.03

SLBP (UniProt Q14493)
inactive: [1] 0.006 | [2] 0.03 | [3] -0.058 | [4] 0.019 | [5] -0.111 | [6] 0.035 | [7] 0.005 | [8] 0.008 | [9] 0.008 | [10] -0.039

SKP1 (UniProt P63208)
Chain of UniProt P63208 (P63208 whole entry, looked up): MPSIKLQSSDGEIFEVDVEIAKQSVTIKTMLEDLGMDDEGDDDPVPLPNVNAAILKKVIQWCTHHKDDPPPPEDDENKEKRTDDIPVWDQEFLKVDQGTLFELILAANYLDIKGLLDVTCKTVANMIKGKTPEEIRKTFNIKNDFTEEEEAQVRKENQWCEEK
inactive: [1] -0.003 | [2] -0.036 | [3] 0.05 | [4] -0.011 | [5] -0.048 | [6] 0.045 | [7] 0.047 | [8] 0.009 | [9] -0.006 | [10] 0.03

RPA1 (UniProt P27694)
inactive: [1] 0.003 | [2] 0.07 | [3] 0.147 | [4] 0.008 | [5] -0.005 | [6] 0.003 | [7] 0.027 | [8] 0.075 | [9] -0.013 | [10] -0.021

RAB5C isoform 2 (UniProt P51148)
Chain of UniProt P51148 (P51148 whole entry, looked up): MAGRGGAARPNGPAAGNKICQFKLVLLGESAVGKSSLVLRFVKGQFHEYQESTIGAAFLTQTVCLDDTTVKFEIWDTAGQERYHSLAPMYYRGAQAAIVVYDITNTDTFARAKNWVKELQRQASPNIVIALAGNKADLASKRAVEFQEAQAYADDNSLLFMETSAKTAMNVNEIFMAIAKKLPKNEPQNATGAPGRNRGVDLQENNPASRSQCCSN
inactive: [1] 0 | [2] 0.042 | [3] 0.066 | [4] 0.015 | [5] -0.083 | [6] 0.014 | [7] 0.012 | [8] 0.015 | [9] -0.003 | [10] 0.043

RPS14 (UniProt P62263)
inactive: [1] -0.166 | [2] -0.077 | [3] -0.124 | [4] 0.027 | [5] -0.149 | [6] -0.04 | [7] 0.039 | [8] 0.045 | [9] 0.031 | [10] -0.126

RPS20 isoform 2 (UniProt P60866)
inactive: [1] -0.129 | [2] -0.082 | [3] -0.171 | [4] 0.023 | [5] -0.004 | [6] -0.068 | [7] -0.04 | [8] -0.025 | [9] 0.05 | [10] -0.159

RNF187 (UniProt Q5TA31)
Chain of UniProt Q5TA31 (Q5TA31 whole entry, looked up): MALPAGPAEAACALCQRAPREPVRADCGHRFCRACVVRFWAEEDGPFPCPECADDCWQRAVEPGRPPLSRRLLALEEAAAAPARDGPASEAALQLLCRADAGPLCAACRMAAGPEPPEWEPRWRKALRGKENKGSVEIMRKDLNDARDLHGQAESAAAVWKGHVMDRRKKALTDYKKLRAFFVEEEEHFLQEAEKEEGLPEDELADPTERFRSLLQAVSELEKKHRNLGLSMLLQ
inactive: [1] 0.095 | [2] -0.05 | [3] -0.061 | [4] -0.028 | [5] 0.101 | [6] -0.028 | [7] -0.067 | [8] 0.008 | [9] 0.017 | [10] -0.056

RNF14 (UniProt Q9UBS8)
Chain of UniProt Q9UBS8 (Q9UBS8 whole entry, looked up): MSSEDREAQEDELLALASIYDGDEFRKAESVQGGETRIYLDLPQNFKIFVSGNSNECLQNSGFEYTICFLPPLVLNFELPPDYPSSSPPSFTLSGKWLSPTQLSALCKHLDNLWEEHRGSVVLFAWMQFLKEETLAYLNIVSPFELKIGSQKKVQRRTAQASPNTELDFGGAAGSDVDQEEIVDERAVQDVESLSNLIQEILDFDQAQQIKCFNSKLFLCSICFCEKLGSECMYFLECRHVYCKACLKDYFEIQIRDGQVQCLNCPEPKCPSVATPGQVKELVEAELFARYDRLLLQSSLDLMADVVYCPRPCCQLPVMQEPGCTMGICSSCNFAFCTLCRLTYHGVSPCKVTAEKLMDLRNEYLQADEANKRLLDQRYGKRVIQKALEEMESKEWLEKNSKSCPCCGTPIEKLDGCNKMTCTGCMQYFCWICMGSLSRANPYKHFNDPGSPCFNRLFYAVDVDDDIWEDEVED
inactive: [1] -0.006 | [2] 0.038 | [3] 0.048 | [4] 0.043 | [5] 0.015 | [6] -0.019 | [7] 0.014 | [8] -0.029 | [9] 0.002 | [10] 0.071
